The values below come from PubChem BioAssay.

A number with no mark means an inactive call. For some of these results: Entries with a potency or affinity are not part of this list. The source made the active and inactive calls. Unless noted, how the calls were made is not given here.

Assay [1] in a line: antimalarial activity against Dd2 strain (AID 2302;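 active means growth inhibition above 50% at the single 2 µM test dose, taken to imply half-maximal potency below 2 µM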;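 further: 0% = DMSO untreated growth and 100% = chloroquine plus artemisinin killed control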). Particulars: P. falciparum Dd2 in RBCs, LDH growth readout, 72 h; at 2 µM; stronger effect = higher value.
A short description of assay [2]: HepG2 cytotoxicity, primary screen, cytotoxicity control for P. falciparum antimalarial project, cell-based, ATP luminescence (AID 2303;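 active means inhibition above 50%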;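 further: 0% = DMSO wells and 100% = digitonin-killed cells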). Particulars: HepG2 viability, 24-48 h, at 10 µM, stronger effect = higher value.
The target in assay [3] is L-lactate dehydrogenase (Plasmodium falciparum (isolate CDC / Honduras)) (UniProt Q27743). The assay can be described thus: PfLDH activity inhibition – cell lysate, 3D7 strain, counter-screen for P. falciparum growth inhibition project (AID 2304).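 Further: 0% = vehicle and 100% = reference inhibitor.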 Particulars: P. falciparum 3D7 crude extract, LDH APAD/NBT absorbance; at 2 µM; stronger effect = higher value.
Chain of L-lactate dehydrogenase (Plasmodium falciparum (isolate CDC / Honduras)) (Q27743 whole entry, looked up): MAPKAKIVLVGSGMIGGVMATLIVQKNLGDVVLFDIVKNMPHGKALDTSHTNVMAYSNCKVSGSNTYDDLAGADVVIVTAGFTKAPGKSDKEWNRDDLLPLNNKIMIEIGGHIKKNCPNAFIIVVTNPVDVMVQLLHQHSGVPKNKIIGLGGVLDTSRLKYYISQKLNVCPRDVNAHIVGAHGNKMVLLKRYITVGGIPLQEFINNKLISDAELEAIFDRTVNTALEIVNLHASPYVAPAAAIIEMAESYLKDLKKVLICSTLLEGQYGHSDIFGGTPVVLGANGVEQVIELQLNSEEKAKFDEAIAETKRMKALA
Assay [4] is described as follows: inhibition of 3D7 malaria parasite growth – strain 3D7 (AID 2306).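 Further: 0% = DMSO wells and 100% = chloroquine plus artemisinin control wells.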 Particulars: P. falciparum 3D7 erythrocytic growth, LDH absorbance, 72 h; at 2 µM; stronger effect = higher value.
In assay [5] the target is Calcium-dependent protein kinase 1 (Plasmodium falciparum (isolate 3D7)) (UniProt P62344). As to the kind of experiment: PfCDPK1 kinase inhibitors, biochemical, TCAMS library (AID 1159585; cut-off not given, nearly all actives have IC50 up to about 0.98 µM;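 further: inhibitors leave more ATP so luminescence rises with inhibition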). To be noted: recombinant PfCDPK1, Kinase-Glo ATP depletion luminescence. (In general: Kinase-Glo reads ATP consumption through a luciferase reaction.)
Chain of Calcium-dependent protein kinase 1 (Plasmodium falciparum (isolate 3D7)) (P62344 whole entry, looked up): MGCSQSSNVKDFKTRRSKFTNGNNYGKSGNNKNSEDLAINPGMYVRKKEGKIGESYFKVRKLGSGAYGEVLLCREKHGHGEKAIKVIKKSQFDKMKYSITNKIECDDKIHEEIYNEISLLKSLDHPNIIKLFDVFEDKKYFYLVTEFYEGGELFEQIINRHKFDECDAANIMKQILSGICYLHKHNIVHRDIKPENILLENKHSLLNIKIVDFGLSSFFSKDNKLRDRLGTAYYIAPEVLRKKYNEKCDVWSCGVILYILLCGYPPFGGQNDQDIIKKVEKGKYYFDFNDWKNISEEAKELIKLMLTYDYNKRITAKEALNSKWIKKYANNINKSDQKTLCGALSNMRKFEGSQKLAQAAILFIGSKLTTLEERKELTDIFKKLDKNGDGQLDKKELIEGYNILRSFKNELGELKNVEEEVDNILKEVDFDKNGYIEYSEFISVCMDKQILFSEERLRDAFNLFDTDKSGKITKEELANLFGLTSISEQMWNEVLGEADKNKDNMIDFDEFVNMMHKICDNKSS
Assay [6] has as its target Plasmodium falciparum protein kinase 6 (PK6, PF3D7_1337100) (UniProt Q8IDW1). As to the kind of experiment: PfPK6 kinase inhibitors, biochemical, TCAMS library (AID 1159586). Particulars: recombinant PfPK6, Kinase-Glo ATP depletion luminescence.
Assay [7] addresses Protein kinase 7 (PK7), Plasmodium falciparum 3D7 (PF3D7_0213400) (UniProt Q7YTF7). The assay can be described thus: inhibition of Plasmodium PK7 catalytic activity – biochemical, TCAMS antimalarial set, Kinase-Glo luminescence (AID 1159587). Particulars: recombinant PfPK7, Kinase-Glo ATP depletion luminescence.
The target of assay [8] is Calcium-dependent protein kinase 4 (Plasmodium falciparum (isolate 3D7)) (UniProt Q8IBS5). As to the kind of experiment: PfCDPK4 kinase inhibitors, biochemical, TCAMS library (AID 1159588; cut-off not given, nearly all actives have IC50 up to about 0.91 µM). To be noted: recombinant PfCDPK4, Kinase-Glo ATP depletion luminescence.
Chain of Calcium-dependent protein kinase 4 (Plasmodium falciparum (isolate 3D7)) (Q8IBS5 whole entry, looked up): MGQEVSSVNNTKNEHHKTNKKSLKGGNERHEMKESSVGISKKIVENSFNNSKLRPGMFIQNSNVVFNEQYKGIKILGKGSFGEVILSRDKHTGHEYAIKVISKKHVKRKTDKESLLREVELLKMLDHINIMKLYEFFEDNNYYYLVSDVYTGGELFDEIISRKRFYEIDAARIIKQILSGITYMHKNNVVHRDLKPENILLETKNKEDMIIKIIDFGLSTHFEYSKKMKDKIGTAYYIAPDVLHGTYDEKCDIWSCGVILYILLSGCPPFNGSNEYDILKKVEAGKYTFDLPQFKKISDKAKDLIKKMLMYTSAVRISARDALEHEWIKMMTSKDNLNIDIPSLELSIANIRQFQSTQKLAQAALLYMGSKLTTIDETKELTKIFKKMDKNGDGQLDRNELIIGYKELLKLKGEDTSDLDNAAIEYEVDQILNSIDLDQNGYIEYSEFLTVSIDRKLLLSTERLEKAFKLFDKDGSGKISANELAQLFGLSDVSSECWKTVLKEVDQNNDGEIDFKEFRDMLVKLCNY

A word on the inhibition: it is the change of the read-out against control, counted positive when it falls.

Chain of Plasmodium falciparum protein kinase 6 (PK6, PF3D7_1337100) (Q8IDW1 1-305): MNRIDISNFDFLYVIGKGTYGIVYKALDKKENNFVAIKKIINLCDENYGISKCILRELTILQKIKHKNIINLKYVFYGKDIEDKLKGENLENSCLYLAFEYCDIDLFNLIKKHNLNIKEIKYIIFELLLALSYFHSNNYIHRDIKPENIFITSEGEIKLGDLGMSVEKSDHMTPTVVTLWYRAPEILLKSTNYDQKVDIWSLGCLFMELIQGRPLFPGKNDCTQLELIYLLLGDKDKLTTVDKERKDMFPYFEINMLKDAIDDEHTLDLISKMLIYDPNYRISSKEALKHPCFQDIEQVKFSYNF
Chain of Protein kinase 7 (PK7), Plasmodium falciparum 3D7 (PF3D7_0213400) (Q7YTF7 1-343): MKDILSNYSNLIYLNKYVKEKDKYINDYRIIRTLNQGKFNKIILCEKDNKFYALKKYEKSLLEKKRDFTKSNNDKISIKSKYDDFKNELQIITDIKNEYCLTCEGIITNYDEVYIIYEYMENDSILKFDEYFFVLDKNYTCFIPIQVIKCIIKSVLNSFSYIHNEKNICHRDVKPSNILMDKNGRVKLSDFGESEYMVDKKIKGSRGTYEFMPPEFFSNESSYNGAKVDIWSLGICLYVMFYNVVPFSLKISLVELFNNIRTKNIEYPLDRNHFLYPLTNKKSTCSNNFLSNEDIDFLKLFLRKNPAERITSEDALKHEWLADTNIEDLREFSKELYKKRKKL

`COc1cc(F)c2ncc(Cl)c(CCN3CCC(NCc4cc5c(cn4)OCCO5)CC3)c2c1`: the growth inhibition in assay [1] is 57% (active); in assay [4], 89% (active). In addition, the inhibition is 2% in assay [2] and -1% in assay [3]. Moreover, the result in assay [5], in assay [6], in assay [7] and in assay [8] was inactive.
With `N#Cc1cncc(-c2nc3c(N4CCN(c5cnccn5)CC4)cccc3n2CCNCc2ccccc2)c1`, the growth inhibition in assay [1] was 31%; in assay [4], 99% (active). Also, the results for the inhibition in assay [2] and in assay [3] were 0% and 4%, respectively. The result in assay [5], in assay [6], in assay [7] and in assay [8] was inactive.
As to `c1ccc(OCCOc2ccc(Nc3ccnc4cc5ccccc5cc34)cc2)cc1`, the growth inhibition in assay [1] is 96% (active); in assay [4], 102% (active). Also, the inhibition in assay [2] was 44%; in assay [3] it was 7%. Also, the outcome in assay [5], in assay [6], in assay [7] and in assay [8] was inactive.
On to `O=C(Nc1ccc(OC2CCN(Cc3ccc(F)cc3)CC2)c(Cl)c1)c1cccs1`, for which the results for the growth inhibition in assay [1] and in assay [4] were 96% (active) and 95% (active), respectively. Further, the inhibition was 7% in assay [2] and -1% in assay [3]. Moreover, the outcome in assay [5], in assay [6], in assay [7] and in assay [8] was inactive.
`Cc1nc(Nc2cc(Cl)ccc2O)nc(Nc2cc(Cl)ccc2O)c1[N+](=O)[O-]`: the growth inhibition in assay [1] was 83% (active); in assay [4], 98% (active). Also, the inhibition in assay [2] is -4%; in assay [3] it was 3%. The outcome in assay [5], in assay [6], in assay [7] and in assay [8] was inactive.
For `CC(C)(CNC(=O)/C=C/c1ccc(C(F)(F)F)cc1)CNc1cc(=O)c2ccccc2[nH]1`, the growth inhibition in assay [1] was 27%; in assay [4], 95% (active). In addition, the inhibition in assay [2] was -1%; in assay [3], -6%. Further, the outcome in assay [5], in assay [6], in assay [7] and in assay [8] was inactive.
Consider `CCOC(=O)c1c(C)noc1Nc1ccc(OC)cc1`, for which the growth inhibition in assay [1] is -6%; in assay [4], 99% (active). Moreover, the inhibition in assay [2] is -1%; in assay [3], -6%. The outcome in assay [5], in assay [6], in assay [7] and in assay [8] was inactive.
With `CN1CCc2cc(Br)c(O)cc2C1Cc1ccccc1Cl` (stereo not given), the growth inhibition in assay [1] is 88% (active); in assay [4], 98% (active). In addition, the inhibition was 2% in assay [2] and -2% in assay [3]. The result in assay [5], in assay [6], in assay [7] and in assay [8] was inactive.
`COc1ccc(NC(=O)[C@H](Cc2ccccc2)Nc2cc(C)nc(NCCc3ccccn3)n2)cc1`: the growth inhibition in assay [1] was 39%; in assay [4], 99% (active). The results for the inhibition in assay [2] and in assay [3] were -7% and -3%, respectively. The result in assay [5], in assay [6], in assay [7] and in assay [8] was inactive.
As to `CC(C)(C)CC(C)(C)c1ccc(O)c(CNC2CCCCC2)c1`, the values for the growth inhibition in assay [1] and in assay [4] were 99% (active) and 98% (active), respectively. Also, the inhibition in assay [2] is 92% (active); in assay [3], 4%. The result in assay [5], in assay [6], in assay [7] and in assay [8] was inactive.
With `CCNc1cc(C(=O)N[C@@H](Cc2ccccc2)[C@H](O)CNC(C)CC(C)C)c(F)c(N2CCCCS2(=O)=O)c1` (stereo not given in full), the growth inhibition is 66% (active) in assay [1] and 95% (active) in assay [4]. Further, the results for the inhibition in assay [2] and in assay [3] were 6% and 4%, respectively. In addition, the result in assay [5], in assay [6], in assay [7] and in assay [8] was inactive.
For the compound `CCc1cn2c3c(cc(C(=O)N[C@@H](Cc4ccccc4)[C@H](O)CNC4CCOCC4)cc13)N(CC(F)(F)F)S(=O)(=O)CC2`, the growth inhibition in assay [1] and in assay [4] was 98% (active) in each case. Further, the inhibition was 4% in assay [2] and -2% in assay [3]. In addition, the outcome in assay [5], in assay [6], in assay [7] and in assay [8] was inactive.
In the case of `O=C(NC1CC1)c1cnc(N2CCC(COc3cccc(F)c3)CC2)c(Cl)c1`, the growth inhibition in assay [1] was 87% (active); in assay [4], 89% (active). Further, the figures for the inhibition in assay [2] and in assay [3] were 1% and 5%, respectively. The result in assay [5], in assay [6], in assay [7] and in assay [8] was inactive.
Consider `c1ccc(CCNCc2ccc(-c3ccc(CNc4ccc5ncccc5c4)cc3)cc2)cc1`, for which the values for the growth inhibition in assay [1] and in assay [4] were 27% and 96% (active), respectively. Besides, the figures for the inhibition in assay [2] and in assay [3] were 36% and -1%, respectively. Besides, the result in assay [5], in assay [6], in assay [7] and in assay [8] was inactive.
Turning to `Cc1cccc(C)c1OC(=O)[C@@H](C)[C@@H](O)C1(Sc2ccccc2)CCN(C)CC1`, the growth inhibition in assay [1] was 92% (active); in assay [4] it was 98% (active). Further, the inhibition in assay [2] was 23%; in assay [3], 1%. Besides, the outcome in assay [5], in assay [6], in assay [7] and in assay [8] was inactive.
Take `Cc1cc(=O)[nH]c(/N=C(/N)NOCCCc2ccccc2)n1`: the growth inhibition in assay [1] is 4%; in assay [4] it was 100% (active). For the same compound, the results for the inhibition in assay [2] and in assay [3] were -4% and 3%, respectively. The result in assay [5], in assay [6], in assay [7] and in assay [8] was inactive.
As to `COc1ccc(CNC(=O)c2cnc3c(O)cccc3c2Nc2cccc(NC(=O)c3ccc(Cl)c(Cl)c3)c2)cc1`, the growth inhibition in assay [1] was 89% (active); in assay [4] it was 96% (active). Moreover, the inhibition was 54% (active) in assay [2] and 4% in assay [3]. Further, the result in assay [5], in assay [6], in assay [7] and in assay [8] was inactive.
For `CCCCOc1c(CCC)cc(Cc2cnc(N)nc2N)cc1CCC`, the growth inhibition in assay [1] was -2%; in assay [4], 97% (active). In addition, the inhibition was 27% in assay [2] and 2% in assay [3]. In addition, the outcome in assay [5], in assay [6], in assay [7] and in assay [8] was inactive.
With `CN(c1ccccc1C(=O)Nc1ccccc1Oc1ccccc1)S(=O)(=O)c1ccccc1`, the values for the growth inhibition in assay [1] and in assay [4] were 80% (active) and 90% (active), respectively. Moreover, the inhibition in assay [2] was 2%; in assay [3], -2%. Moreover, the result in assay [5], in assay [6], in assay [7] and in assay [8] was inactive.
Take `CC(C)c1nc2c(N)nc(N)nc2nc1N`: the growth inhibition in assay [1] was -1%; in assay [4], 84% (active). In addition, the values for the inhibition in assay [2] and in assay [3] were 64% (active) and 2%, respectively. Besides, the outcome in assay [5], in assay [6], in assay [7] and in assay [8] was inactive.
